Data reported in PubChem BioAssay (Tox21).
Where “and” joins values, the source holds several entries; their conditions need not be identical. Identical values can stand only once. Inconclusive results are not listed. A call without a number means that no potency is given here. Some structures have more than one record in an assay (separate samples or runs), and their calls can disagree. Calls of active or inactive are those of the source. Unless noted, calls come from the whole dose curve; as a rule, active = well fitted curve in the direction sought with a large enough effect in the repeat runs; inconclusive = weak or mixed curves; inactive = no such curve, though single readings can be large; an effect the other way counts as inactive or inconclusive.

Key:
[1] = qHTS assay to identify aromatase inhibitors - cell viability counter screen (AID 743084);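 note: cells stimulated with testosterone during compound exposure; nearly all actives have a fitted effect of over 55% in size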; note: potency is the fitted concentration of half-maximal effect
[2] = molecular target: Aryl hydrocarbon receptor (Homo sapiens) (UniProt P35869); experiment: qHTS assay to identify small molecule that activate the aryl hydrocarbon receptor (AhR) signaling pathway (AID 743085); note: nearly all actives have a fitted effect of over 15% in size; note: potency is the fitted concentration of half-maximal effect;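 for activation: HG2L7.5c1 human HepG2 liver cells with stably integrated DRE-driven firefly reporter; series mostly up to about 70 µM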
Sequence of Aryl hydrocarbon receptor (Homo sapiens) (P35869 whole entry, looked up): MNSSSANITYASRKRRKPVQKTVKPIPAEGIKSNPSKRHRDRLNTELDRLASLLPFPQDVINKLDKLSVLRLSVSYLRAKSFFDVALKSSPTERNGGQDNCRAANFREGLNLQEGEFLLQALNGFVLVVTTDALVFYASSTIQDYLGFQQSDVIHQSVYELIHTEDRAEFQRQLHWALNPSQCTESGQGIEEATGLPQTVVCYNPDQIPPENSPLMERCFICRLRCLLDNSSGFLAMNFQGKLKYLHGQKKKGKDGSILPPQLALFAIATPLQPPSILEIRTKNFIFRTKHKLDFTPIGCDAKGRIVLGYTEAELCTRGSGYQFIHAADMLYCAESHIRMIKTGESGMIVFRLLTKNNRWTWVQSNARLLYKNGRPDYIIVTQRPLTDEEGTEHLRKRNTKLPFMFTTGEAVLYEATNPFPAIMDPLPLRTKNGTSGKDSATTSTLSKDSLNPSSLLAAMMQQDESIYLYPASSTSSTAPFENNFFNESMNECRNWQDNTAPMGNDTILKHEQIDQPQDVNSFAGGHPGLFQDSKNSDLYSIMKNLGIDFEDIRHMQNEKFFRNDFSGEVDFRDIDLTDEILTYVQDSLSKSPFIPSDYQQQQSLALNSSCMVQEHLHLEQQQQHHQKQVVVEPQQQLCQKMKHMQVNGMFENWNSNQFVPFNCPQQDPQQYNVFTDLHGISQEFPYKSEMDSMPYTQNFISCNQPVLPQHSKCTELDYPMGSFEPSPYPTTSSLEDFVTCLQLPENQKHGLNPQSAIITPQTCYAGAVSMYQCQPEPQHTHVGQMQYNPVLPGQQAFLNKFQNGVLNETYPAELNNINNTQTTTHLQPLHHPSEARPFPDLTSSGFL
In short: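 Cell line HG2L7.5c1 (human hepatoma, 20× DRE-luc). Plated, 5 h 37C, compound/DMSO added, 24 h 37C. CellTiter-Fluor 30 min 37C → fluorescence; then ONE-Glo 30 min RT → luminescence.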

[3] = molecular target: Peroxisome proliferator-activated receptor gamma (Homo sapiens) (UniProt P37231); experiment: qHTS assay to identify small molecule agonists of the peroxisome proliferator-activated receptor gamma (PPARg) signaling pathway (AID 743094; active = well fitted activation curve with a large enough effect in the signal ratio in the repeat runs, not every such curve was filed as active; the % refers to the signal ratio)
Sequence of Peroxisome proliferator-activated receptor gamma (Homo sapiens) (P37231 whole entry, looked up): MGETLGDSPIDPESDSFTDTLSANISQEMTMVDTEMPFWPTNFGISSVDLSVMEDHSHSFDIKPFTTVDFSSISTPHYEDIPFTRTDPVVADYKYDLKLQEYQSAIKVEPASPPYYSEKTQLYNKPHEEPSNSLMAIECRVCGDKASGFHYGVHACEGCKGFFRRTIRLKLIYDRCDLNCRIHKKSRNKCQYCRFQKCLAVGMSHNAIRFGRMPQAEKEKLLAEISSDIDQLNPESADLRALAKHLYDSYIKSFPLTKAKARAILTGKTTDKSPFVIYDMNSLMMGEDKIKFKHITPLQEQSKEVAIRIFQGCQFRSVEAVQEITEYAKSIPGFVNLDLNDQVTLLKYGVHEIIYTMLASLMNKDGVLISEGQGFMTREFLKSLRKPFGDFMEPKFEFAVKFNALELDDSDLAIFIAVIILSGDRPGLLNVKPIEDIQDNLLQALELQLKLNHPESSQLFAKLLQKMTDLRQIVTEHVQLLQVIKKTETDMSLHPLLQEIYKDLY
In short: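 Beta-lactamase FRET fluorescence was the read-out after a 1 h room-temperature substrate step, following 17 h compound treatment at 37C of HEK293H cells expressing a UAS-driven bla reporter responsive to PPARg.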

[4] = molecular target: Peroxisome proliferator-activated receptor gamma (Homo sapiens) (UniProt P37231); experiment: qHTS assay to identify small molecule antagonists of the peroxisome proliferator-activated receptor gamma (PPARg) signaling pathway (AID 743191; calls by dose curve; note: series mostly up to about 63 µM; nearly all actives have a fitted effect of over 30% in size)
In short: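 Beta-lactamase reporter under UAS control in HEK293H PPARg-bla cells; compound treatment 17 h at 37C. Read-out: fluorescence intensity after 1 h room-temperature incubation with LiveBLAzer B/G FRET substrate.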

[5] = qHTS assay to identify small molecule antagonists of the peroxisome proliferator-activated receptor gamma (PPARg) signaling pathway - cell viability counter screen (AID 743194); conditions: Potency: co-treated with 50 nM rosiglitazone; note: nearly all actives have a fitted effect of over 55% in size
In short: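 Viability was measured as CellTiter-Glo luminescence in GeneBLAzer PPARg UAS-bla HEK293H cells. These cells had been exposed 17 h at 37 C to compounds together with rosiglitazone at 50 nM final, with the beta-lactamase readout taken in the same wells.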

[6] = qHTS assay for small molecule agonists of the antioxidant response element (ARE) signaling pathway (AID 743202; active = well fitted activation curve with a large enough effect in the signal ratio in the repeat runs, not every such curve was filed as active; the % refers to the signal ratio; note: potency is the fitted concentration of half-maximal effect)
In short: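 Quantitative high-throughput format in HepG2 cells bearing an integrated ARE-beta-lactamase reporter. Compound exposure lasted 16 h at 37 C, and fluorescence was read 2 h after adding LiveBLAzer B/G substrate at room temperature.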

[7] = qHTS assay for small molecule agonists of the antioxidant response element (ARE) signaling pathway - cell viability counter screen (AID 743203; calls by dose curve; note: nearly all actives have a fitted effect of over 55% in size)
In short: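 HepG2 cells carrying ARE-driven beta-lactamase; 2,000 cells/well; 5 hrs plating; compound pinned from DMSO; 16 hrs 37C/5% CO2; CellTiter-Glo added; 30 min RT; luminescence.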

[8] = qHTS assay for small molecule activators of the heat shock response signaling pathway - cell viability counter screen (AID 743209); note: nearly all actives have a fitted effect of over 50% in size
In short: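 Luminescence from CellTiter-Glo, added after the beta-lactamase FRET read, gave the viability signal. Cells were HSE-bla HeLa treated with DMSO-dissolved compounds for 5 h at 37 C following overnight plating.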

[9] = qHTS assay for small molecule activators of the heat shock response signaling pathway (AID 743210; active = well fitted activation curve with a large enough effect in the signal ratio in the repeat runs, with a control signal flat, not every such curve was filed as active; the % refers to the signal ratio;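 note: HeLa cells with beta-lactamase reporter driven by heat shock elements; series mostly up to about 63 µM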)
In short: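 HeLa HSE-bla cells, overnight plating; cpd in DMSO 5 h, 37 C; LiveBLAzer B/G FRET substrate 2.5 h RT; fluorescence intensity read.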

[10] = molecular target: Peroxisome proliferator-activated receptor delta (Homo sapiens) (UniProt Q03181); experiment: qHTS assay to identify small molecule agonists of the peroxisome proliferator-activated receptor delta (PPARd) signaling pathway (AID 743212; calls by dose curve)
Sequence of Peroxisome proliferator-activated receptor delta (Homo sapiens) (Q03181 whole entry, looked up): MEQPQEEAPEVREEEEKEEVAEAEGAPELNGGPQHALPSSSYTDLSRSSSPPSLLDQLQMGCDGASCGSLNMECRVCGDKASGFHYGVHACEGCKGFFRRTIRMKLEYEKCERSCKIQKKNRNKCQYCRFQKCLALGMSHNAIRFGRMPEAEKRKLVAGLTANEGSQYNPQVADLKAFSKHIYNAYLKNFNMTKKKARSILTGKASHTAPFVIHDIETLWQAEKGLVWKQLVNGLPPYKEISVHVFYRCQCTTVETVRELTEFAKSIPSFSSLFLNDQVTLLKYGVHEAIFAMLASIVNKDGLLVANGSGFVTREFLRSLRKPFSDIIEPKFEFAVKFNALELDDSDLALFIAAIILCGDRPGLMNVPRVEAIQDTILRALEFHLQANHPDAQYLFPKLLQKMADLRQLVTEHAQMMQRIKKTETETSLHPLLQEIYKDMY
In short: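 HEK293H PPARd-bla cells; 5 h preincubation 37 C/5% CO2; compound (DMSO) 37 C; LiveBLAzer B/G FRET substrate 2 h RT; fluorescence intensity.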

[11] = molecular target: Peroxisome proliferator-activated receptor delta (Homo sapiens) (UniProt Q03181); experiment: qHTS assay to identify small molecule antagonists of the peroxisome proliferator-activated receptor delta (PPARd) signaling pathway (AID 743215; active = well fitted inhibition curve with a large enough effect in the signal ratio in the repeat runs, not every such curve was filed as active; the % refers to the signal ratio;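 note: cells stimulated with agonist L165041 at 300 nM final during compound exposure; series mostly up to about 62 µM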)
In short: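 Read-out is beta-lactamase FRET fluorescence, measured 2 h after substrate addition at room temperature. Beforehand, UAS-bla HEK293H cells carrying the PPARd reporter were exposed to compounds with L165041 at 300 nM final for 17 h at 37 C.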

[12] = molecular target: Bile acid receptor (Homo sapiens) (UniProt Q96RI1); experiment: qHTS assay to identify small molecule antagonists of the farnesoid-X-receptor (FXR) signaling pathway (AID 743217; active = well fitted inhibition curve with a large enough effect in the signal ratio in the repeat runs, not every such curve was filed as active; the % refers to the signal ratio)
Sequence of Bile acid receptor (Homo sapiens) (Q96RI1 whole entry, looked up): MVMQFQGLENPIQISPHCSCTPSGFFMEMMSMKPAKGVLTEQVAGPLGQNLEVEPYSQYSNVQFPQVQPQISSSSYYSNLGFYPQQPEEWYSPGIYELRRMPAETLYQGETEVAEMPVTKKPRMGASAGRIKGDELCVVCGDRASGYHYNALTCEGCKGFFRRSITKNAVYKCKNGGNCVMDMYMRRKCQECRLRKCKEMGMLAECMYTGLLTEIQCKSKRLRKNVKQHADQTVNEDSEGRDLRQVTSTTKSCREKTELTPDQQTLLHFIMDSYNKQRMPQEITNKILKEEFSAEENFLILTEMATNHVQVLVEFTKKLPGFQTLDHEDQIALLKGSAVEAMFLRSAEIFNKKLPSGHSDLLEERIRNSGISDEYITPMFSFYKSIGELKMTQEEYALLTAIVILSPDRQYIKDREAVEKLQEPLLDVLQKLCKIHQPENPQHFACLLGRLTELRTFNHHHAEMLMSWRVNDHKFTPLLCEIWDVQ
In short: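 HEK 293T FXR-UAS-bla, 5000 cells/well; compound + CDCA 50 uM final; 16 h, 37 °C; B/G FRET substrate 2 h RT; fluorescence.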

[13] = qHTS assay to identify small molecule agonists of the farnesoid-X-receptor (FXR) signaling pathway - cell viability counter screen (AID 743218); note: nearly all actives have a fitted effect of over 45% in size
In short: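 HEK 293T FXR-bla cells; 5 h pre-incubation, 16 h compound exposure at 37 C; LiveBLAzer substrate 2 h RT, then CellTiter-Glo 30 min RT, luminescence.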

[14] = molecular target: Bile acid receptor (Homo sapiens) (UniProt Q96RI1); experiment: qHTS assay to identify small molecule agonists of the farnesoid-X-receptor (FXR) signaling pathway (AID 743220; active = well fitted activation curve with a large enough effect in the signal ratio in the repeat runs, not every such curve was filed as active; the % refers to the signal ratio)
In short: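 Beta-lactamase reporter under UAS control in GeneBLAzer FXR HEK 293T cells (5000/well) measured with LiveBLAzer FRET substrate after 2 h at room temperature. Compound exposure lasted 16 h at 37C.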

[15] = qHTS assay to identify small molecule antagonists of the farnesoid-X-receptor (FXR) signaling pathway - cell viability counter screen (AID 743221; active = well fitted cell-killing curve with a large enough effect in the repeat runs, not every such curve was filed as active; note: nearly all actives have a fitted effect of over 50% in size)
In short: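 Luminescence from CellTiter-Glo measures cytotoxicity in GeneBLAzer FXR-UAS-bla HEK 293T cells. Cells were exposed to compounds with 50 uM chenodeoxycholic acid (final) for 16 h at 37 C, in wells also used for the reporter readout.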

[16] = qHTS assay to identify small molecule that activate the aryl hydrocarbon receptor (AhR) signaling pathway - cell viability counter screen (AID 743086);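 note: HepG2 liver cells carrying the AhR DRE luciferase reporter; series mostly up to about 70 µM; nearly all actives have a fitted effect of over 45% in size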
In short: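 Cytotoxicity counter screen: CellTiter-Fluor signal (30 min, 37 C) in 4000 HepG2 cells/well carrying the DRE-luciferase reporter, following 24 h compound exposure at 37 C.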

[17] = qHTS assay to identify small molecule agonists of the peroxisome proliferator-activated receptor delta (PPARd) signaling pathway - cell viability counter screen (AID 743211); note: nearly all actives have a fitted effect of over 55% in size
In short: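 HEK293H PPARd-bla, 3000 cells/well; 5 h preincubation 37C/5% CO2; cpd in DMSO, 17 h 37C; B/G FRET substrate 2 h RT; CellTiter-Glo 30 min RT, luminescence.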

[18] = qHTS assay to identify small molecule antagonists of the peroxisome proliferator-activated receptor delta (PPARd) signaling pathway - cell viability counter screen (AID 743213); note: nearly all actives have a fitted effect of over 50% in size
In short: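 Viability counter-screen, qHTS format: PPARd-bla HEK293H, L165041 300 nM final, 17 h compound exposure at 37 C, CellTiter-Glo luminescence after 30 min RT.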

[19] = molecular target: Vitamin D3 receptor (Homo sapiens) (UniProt P11473); experiment: qHTS assay to identify small molecule agonists of the vitamin D receptor (VDR) signaling pathway (AID 743222; calls by dose curve)
Sequence of Vitamin D3 receptor (Homo sapiens) (P11473 whole entry, looked up): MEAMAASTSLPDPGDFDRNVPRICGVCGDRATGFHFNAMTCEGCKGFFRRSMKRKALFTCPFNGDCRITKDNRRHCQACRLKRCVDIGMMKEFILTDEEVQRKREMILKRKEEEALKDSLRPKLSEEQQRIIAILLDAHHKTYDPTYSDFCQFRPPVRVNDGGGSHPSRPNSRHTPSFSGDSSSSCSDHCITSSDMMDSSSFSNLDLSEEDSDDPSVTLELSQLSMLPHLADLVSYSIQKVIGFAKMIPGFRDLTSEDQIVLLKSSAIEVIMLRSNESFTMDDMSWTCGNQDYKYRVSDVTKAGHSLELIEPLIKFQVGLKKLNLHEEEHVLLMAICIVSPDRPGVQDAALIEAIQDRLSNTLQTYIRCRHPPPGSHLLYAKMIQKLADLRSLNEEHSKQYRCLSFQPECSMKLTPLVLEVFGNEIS
In short: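 VDR-bla cells, 2,000/well; 4 h preincubation 37C; cpd (DMSO) 16 h; LiveBLAzer B/G substrate 2 h RT; fluorescence intensity read.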

[20] = molecular target: Vitamin D3 receptor (Homo sapiens) (UniProt P11473); experiment: qHTS assay to identify small molecule antagonists of the vitamin D receptor (VDR) signaling pathway (AID 743223; active = well fitted inhibition curve with a large enough effect in the signal ratio in the repeat runs, not every such curve was filed as active; the % refers to the signal ratio)
In short: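 Antagonist mode uses 1alpha,25-dihydroxyvitamin D3 at 3 nM final as stimulus. VDR-bla cells receive compounds in DMSO, incubate 16 h at 37C, then a beta-lactamase FRET substrate for 2 h at room temperature before fluorescence measurement.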

| SMILES | Potency [1] | Potency [2] | outcome [3] | Potency [4] | Potency [5] | Potency [6] | Potency [7] | Potency [8] | Potency [9] | outcome [10] | Potency [11] | outcome [12] | Potency [13] | outcome [14] | Potency [15] | Potency [16] | Potency [17] | Potency [18] | outcome [19] | outcome [20] |
| --- | --- | --- | --- | --- | --- | --- | --- | --- | --- | --- | --- | --- | --- | --- | --- | --- | --- | --- | --- | --- |
| CCCCCCCC(=O)Cl | inactive | inactive | inactive | inactive | inactive | inactive | inactive | inactive | inactive | inactive | inactive | inactive | inactive | inactive | inactive |  |  |  |  |  |
| Cc1cc(OC(=O)N(C)C)nn1C(=O)N(C)C | inactive | inactive | inactive |  |  | inactive | inactive | inactive | inactive | inactive | inactive | inactive | inactive | inactive | inactive | inactive | inactive | inactive |  |  |
| BrCC1CO1 (stereo unspecified) | inactive | inactive | inactive | inactive | inactive | inactive | inactive | inactive | inactive | inactive | inactive | inactive |  | inactive | inactive |  | inactive | inactive | inactive | inactive |
| CCN(CCO)CCO | inactive | inactive | inactive | inactive | inactive |  | inactive | inactive | inactive | inactive |  |  | inactive |  | inactive |  | inactive | inactive | inactive | inactive |
| Oc1ccc2c3c1O[C@H]1[C@@H](O)C=C[C@H]4[C@@H](C2)NCC[C@@]341 | inactive | inactive |  |  | inactive |  | inactive | inactive |  |  |  | inactive | inactive | inactive | inactive | inactive |  | inactive | inactive | inactive |
| CCCC(C)(COC(N)=O)COC(N)=O | inactive | inactive | inactive | inactive | inactive | inactive | inactive | inactive | inactive | inactive | inactive |  | inactive |  | inactive |  | inactive | inactive | inactive | inactive |
| CCC(=O)c1ccc(Cl)cc1 | inactive | inactive | inactive | inactive | inactive | inactive | inactive | inactive | inactive | inactive | inactive |  | inactive |  | inactive |  | inactive | inactive | inactive | inactive |
| O=C(Cl)/C=C/C(=O)Cl | inactive | inactive |  |  | inactive | 22 µM (active) | inactive | inactive | inactive | inactive | inactive | inactive | inactive | inactive | inactive | inactive | inactive | inactive | inactive |  |
| O=C1CC(=O)NC(=O)N1 | inactive | inactive |  | inactive | inactive | inactive | inactive | inactive | inactive | inactive | inactive | inactive | inactive | inactive | inactive | inactive | inactive | inactive | inactive | inactive |
| CCN(CCO)CCn1c(Cc2ccccc2)nc2c1c(=O)n(C)c(=O)n2C | inactive | inactive | inactive | inactive | inactive | inactive | inactive | inactive | inactive |  |  | inactive |  | inactive | inactive |  | inactive |  |  |  |
| CON(C)C(=O)Nc1ccc(Br)c(Cl)c1 | inactive | 30.6 µM (active) | inactive |  |  | inactive | inactive | inactive |  |  |  |  | inactive |  | inactive | inactive | inactive |  |  |  |
| CCC(=O)OC1(c2ccccc2)CCN(C)CC1 | inactive | inactive | inactive | inactive | inactive | inactive | inactive | inactive | inactive | inactive | inactive | inactive | inactive | inactive | inactive |  | inactive | inactive | inactive | inactive |
| CN1C(=O)COc2c(C(=O)NC3CN4CCC3CC4)cc(Cl)cc21 (stereo unspecified) | inactive | inactive |  | inactive | inactive |  | inactive | inactive | inactive | inactive | inactive |  | inactive |  | inactive | inactive | inactive | inactive | inactive | inactive |
| Cc1ccc2cc(C)ccc2c1 | inactive | inactive | inactive | inactive | inactive | inactive | inactive | inactive | inactive |  |  | inactive | inactive | inactive | inactive |  | inactive | inactive | inactive |  |
| CCOC(=O)CC(SP(=S)(OC)OC)C(=O)OCC (stereo unspecified) | inactive | inactive and 33.1 µM (active) | inactive | inactive | inactive | 6.86 µM (active) | inactive | inactive |  | inactive | inactive |  | inactive |  | inactive |  |  | inactive |  | inactive |
| C=C(Cl)CSC(=S)N(CC)CC | 18.8 µM (active) | inactive | inactive |  | inactive |  | inactive |  |  | inactive |  | inactive | inactive | inactive | inactive | inactive | inactive | inactive | inactive | inactive |
| CCOC(=O)C(Cl)Cc1cc(-n2nc(C)n(C(F)F)c2=O)c(F)cc1Cl (stereo unspecified) | inactive | inactive | inactive | inactive | inactive |  | inactive | inactive | inactive | inactive | inactive |  |  | inactive | inactive |  | inactive | inactive | inactive | inactive |
